The text below walks through data of PubChem BioAssay.

Structures are written as SMILES. Calls of active or inactive are those of the source.

Experiment [1] has as its system Human papillomavirus type 1a protein E7 (residues 44-93). The experiment in a line: small molecules binding HPV E7 44-93 – biochemical, small-molecule microarray, residues 44-93, 635 nm fluorescence, primary screen (AID 1108).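 Also: E7 fragment applied at 1 µg/mL in TBST for 1 h at 4 C; score combines spot fluorescence with its signal to noise ratio.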 The note with it: fluorescence 635 nm, higher = more signal.
The nature of experiment [2]: hepatitis C replication reporter changes, two-sided – Huh7 cells, luciferase reporter, HCV replication inhibitor project, primary screen (AID 1109).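 Also: huh7 hepatoma cells harbouring a luciferase neomycin HCV replicon reporter; luciferase luminescence as measure of HCV replicon replication; test concentration not given here.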 The note with it: Huh7 HCV replicon luciferase reporter, 48 h; higher = more signal. In general terms: Reporter assays use an easily measured gene product as a stand-in for the process of interest.
Experiment [3] concerns the target Left-right determination factor 2 (Homo sapiens) (UniProt O00292). The experiment can be described thus: small molecules binding LEFTY2 protein – biochemical, small-molecule microarray, 635 nm fluorescence scan, primary screen (AID 1110). The note with it: higher = more signal.
Experiment [4] has as its target Calmodulin-1 (Homo sapiens) (UniProt P0DP23). The experiment can be described thus: small molecules binding calmodulin-1 with EGTA – biochemical, small-molecule microarray, Cy5-labelled CALM1, profiling panel (AID 1111).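 Also: labelled calmodulin applied in Tris saline Tween buffer holding calcium plus EGTA and DTT.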 The note with it: Cy5-CALM1 binding fluorescence, higher = more signal.
The target is the same in experiment [5]. The experiment in a line: small molecules binding Ca-loaded calmodulin-1 – biochemical, small-molecule microarray, Cy5-labelled CALM1, plus calcium, artefact control for SMM control-protein annotation, profiling panel (AID 1112).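 Also: score merges spot fluorescence with signal to noise from triplicate slides.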 The note with it: Cy5-CALM1 binding fluorescence, higher = more signal.
The nature of experiment [6]: probe aWnt5a binding to arrayed compounds – biochemical, biotinylated probe, 635/667 nm fluorescence, primary screen (AID 1113).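 Also: score merges 667 nm fluorescence intensity with signal-to-noise per printed feature.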 Particulars: small-molecule microarray, higher = more signal.
Experiment [7] can be described thus: probe aShh binding to arrayed compounds – biochemical, biotinylated probe, 635/667 nm fluorescence, primary screen (AID 1114).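 Also: probe is biotin-labelled aShh protein from a stem cell growth factor screen; measures binding of labelled protein to compounds printed on the slide; score merges feature fluorescence at 667 nm with signal-to-noise.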 Particulars: small-molecule microarray, higher = more signal.
Experiment [8] in a line: probe aNog binding to arrayed compounds – biochemical, biotinylated probe, 635/667 nm fluorescence, primary screen (AID 1115).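 Also: probe is biotinylated aNog protein used at 0.15 µg/mL for 1 h at 4 C; z-score combines 667 nm fluorescence of each spot with its signal to noise.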 The note with it: small-molecule microarray, higher = more signal.
Experiment [9] deals with Torsin-1A-interacting protein 1 (Homo sapiens) (UniProt Q5JTV8). The experiment can be described thus: compound microarray binding of lysate hLAP1 – cell lysate, small-molecule microarray, COS7 lysate, 635/667 nm fluorescence, primary screen (AID 1116). The note with it: 635 nm fluorescence, higher = more signal.
In experiment [10] the target is Alpha-bungarotoxin (Bungarus multicinctus) (UniProt P60615). The experiment in a line: compounds binding labelled alpha-BTX control protein – biochemical, small-molecule microarray, Alexa647 label, 635/667 nm fluorescence, artefact control for SMM control protein annotation, profiling panel (AID 1117). The note with it: alpha-BTX-A647 binding fluorescence, higher = more signal.

Another experiment addresses Albumin (Bos taurus) (UniProt P02769). The experiment in a line: compounds binding labelled BSA control protein – biochemical, small-molecule microarray, Alexa647 label, 635/667 nm fluorescence, artefact control for SMM control protein annotation, profiling panel (AID 1118).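 Also: score merges 667 nm emission intensity and signal-to-noise per printed compound spot.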 Particulars: BSA-A647 binding, fluorescence 635 nm, higher = more signal.
A short description of experiment [11]: probe aXIP binding to arrayed compounds – biochemical, NeuroSMM set, 635/667 nm fluorescence, primary screen (AID 1119).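 Also: probe is the protein aXip251-270 applied at 1 µg/mL to compound-printed slides; binding of probe to printed compounds measured as 667 nm fluorescence plus signal to noise.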 Particulars: small-molecule microarray, higher = more signal, called active from +8 up or from −8 down.
Experiment [12] in a line: probe aNOTCH3 binding on compound microarray – biochemical, small-molecule microarray, 635/667 nm fluorescence, primary screen (AID 1120).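 Also: probe is a biotin-tagged antibody raised against NOTCH3 rather than NOTCH3 protein; score merges spot fluorescence near 667 nm with spot signal to noise.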 Particulars: higher = more signal.
Experiment [13] in a line: probe aNOTCH2 binding on compound microarray – biochemical, small-molecule microarray, 635/667 nm fluorescence, primary screen (AID 1121).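 Also: score merges feature fluorescence read at 667 nm with its signal to noise.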 The note with it: higher = more signal.
In experiment [14] the target is Carbonic anhydrase 2 (Homo sapiens) (UniProt P00918). The experiment in a line: compounds binding carbonic anhydrase 2 – biochemical, small-molecule microarray, Alexa647-labelled CAII, profiling panel (AID 1122). The note with it: CAII-A647 binding fluorescence, higher = more signal.
Experiment [15] is described as follows: COS7 lysate on small-molecule microarray, probe aHis, 635 nm (AID 1123).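 Also: z-score combines 667nm fluorescence intensity with signal-to-noise per printed compound spot.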 Particulars: COS7 cell lysate, fluorescence, higher = more signal.
The nature of experiment [16]: probe aLAP1 signal on lysate-treated microarray – cell lysate, small-molecule microarray, COS7 lysate, primary screen (AID 1124).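 Also: lysate comes from COS7 cells expressing LAP1 and is applied at 0.3 µg/mL; score merges spot fluorescence near 667 nm with signal-to-noise over triplicate slides.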 Particulars: probe aLAP1, fluorescence, higher = more signal.
Another experiment deals with Sam68 (KHDRBS1). The experiment can be described thus: compounds binding KHDRBS1 protein – biochemical, small-molecule microarray, 635 nm fluorescence, primary screen (AID 1125).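 Also: score merges 667 nm channel intensity with signal to noise over triplicate slides.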 Particulars: higher = more signal.
The test system of experiment [17] is Chordin-like protein 2 (CHRDL2). The experiment in a line: compounds binding chordin-like 2 – biochemical, small-molecule microarray, 635 nm fluorescence, primary screen (AID 1126).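 Also: printed compound slides probed with Chrdl2 protein at 4 µg/mL for 1 h at 4 C; score merges 667 nm emission intensity with signal to noise over three replicate slides.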 The note with it: fluorescence 635 nm, higher = more signal.
For experiment [18], the target named is Concanavalin-A (Canavalia ensiformis) (UniProt P02866). The experiment can be described thus: compounds binding concanavalin A lectin – biochemical, small-molecule microarray, Alexa647 label, 635 nm, artefact control for SMM control protein annotation, primary screen (AID 1127).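 Also: z combines 667 nm emission intensity with signal-to-noise across three replicate slides.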 The note with it: ConA-A647 binding fluorescence, higher = more signal.
Concanavalin-A (Canavalia ensiformis), sequence (P02866 whole entry, looked up): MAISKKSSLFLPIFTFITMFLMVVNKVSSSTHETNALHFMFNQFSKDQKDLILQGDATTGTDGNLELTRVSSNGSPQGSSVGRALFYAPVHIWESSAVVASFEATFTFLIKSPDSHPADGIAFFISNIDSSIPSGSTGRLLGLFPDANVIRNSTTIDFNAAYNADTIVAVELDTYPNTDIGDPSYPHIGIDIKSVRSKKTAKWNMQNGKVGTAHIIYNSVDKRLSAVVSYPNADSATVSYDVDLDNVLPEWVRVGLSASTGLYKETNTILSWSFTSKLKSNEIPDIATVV

Left-right determination factor 2 (Homo sapiens), sequence (O00292 whole entry, looked up): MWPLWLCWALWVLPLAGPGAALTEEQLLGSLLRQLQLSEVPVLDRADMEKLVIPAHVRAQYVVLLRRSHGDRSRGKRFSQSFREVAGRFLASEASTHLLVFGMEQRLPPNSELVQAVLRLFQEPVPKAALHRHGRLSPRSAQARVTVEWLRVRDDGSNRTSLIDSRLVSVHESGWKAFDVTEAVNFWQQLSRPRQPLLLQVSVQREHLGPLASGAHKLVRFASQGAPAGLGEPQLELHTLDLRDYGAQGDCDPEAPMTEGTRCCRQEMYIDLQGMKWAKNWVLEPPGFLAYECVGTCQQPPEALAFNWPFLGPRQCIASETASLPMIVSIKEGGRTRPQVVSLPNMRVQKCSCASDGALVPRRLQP
Torsin-1A-interacting protein 1 (Homo sapiens), sequence (Q5JTV8 whole entry, looked up): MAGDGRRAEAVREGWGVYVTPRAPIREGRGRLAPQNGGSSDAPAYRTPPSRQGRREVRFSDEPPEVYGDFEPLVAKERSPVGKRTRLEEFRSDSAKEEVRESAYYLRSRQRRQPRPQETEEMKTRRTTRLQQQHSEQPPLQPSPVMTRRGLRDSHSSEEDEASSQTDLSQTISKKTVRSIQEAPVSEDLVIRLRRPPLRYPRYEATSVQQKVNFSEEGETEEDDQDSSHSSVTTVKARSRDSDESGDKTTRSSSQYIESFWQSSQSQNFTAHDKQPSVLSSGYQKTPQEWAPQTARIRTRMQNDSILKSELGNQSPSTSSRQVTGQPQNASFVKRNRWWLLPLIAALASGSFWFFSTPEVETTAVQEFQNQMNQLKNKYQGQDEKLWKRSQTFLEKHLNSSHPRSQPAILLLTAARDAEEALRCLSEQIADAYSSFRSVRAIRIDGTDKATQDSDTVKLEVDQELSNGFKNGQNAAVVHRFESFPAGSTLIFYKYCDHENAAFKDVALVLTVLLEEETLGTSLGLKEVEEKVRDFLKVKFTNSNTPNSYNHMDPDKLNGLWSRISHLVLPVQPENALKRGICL
Alpha-bungarotoxin (Bungarus multicinctus), sequence (P60615 whole entry, looked up): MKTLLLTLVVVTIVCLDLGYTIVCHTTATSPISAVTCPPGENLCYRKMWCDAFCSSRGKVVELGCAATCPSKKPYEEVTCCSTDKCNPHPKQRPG
Albumin (Bos taurus), sequence (P02769 whole entry, looked up): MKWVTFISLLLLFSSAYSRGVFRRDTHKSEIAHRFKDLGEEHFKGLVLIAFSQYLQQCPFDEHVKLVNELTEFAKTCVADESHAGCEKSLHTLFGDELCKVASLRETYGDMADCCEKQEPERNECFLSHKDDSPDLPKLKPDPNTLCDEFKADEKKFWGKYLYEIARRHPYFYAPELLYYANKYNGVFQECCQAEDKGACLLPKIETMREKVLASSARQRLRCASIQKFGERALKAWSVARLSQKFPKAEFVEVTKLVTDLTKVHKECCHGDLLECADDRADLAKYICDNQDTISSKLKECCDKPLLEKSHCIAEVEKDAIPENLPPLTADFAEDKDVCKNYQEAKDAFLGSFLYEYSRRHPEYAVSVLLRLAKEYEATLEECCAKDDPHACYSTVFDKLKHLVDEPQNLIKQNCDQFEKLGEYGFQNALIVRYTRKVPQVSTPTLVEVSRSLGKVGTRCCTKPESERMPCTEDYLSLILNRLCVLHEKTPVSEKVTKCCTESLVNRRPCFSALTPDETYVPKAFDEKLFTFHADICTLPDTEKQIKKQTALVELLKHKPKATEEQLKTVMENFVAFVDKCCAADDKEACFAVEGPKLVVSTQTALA

Consider `CO[C@H]1COC(=O)[C@H](C)COC(=O)[C@H](C)NC(=O)CC=C[C@H]1C`, for which the composite z-score in experiment [1] was 0.429; in experiment [3] it was 0.945; in [4], -0.891; in [5] it was -1.85; in [6] it was -0.154; in experiment [7] it was 0.0121. Besides, the composite z-score in experiment [8] was -0.41; in experiment [9] it was 0.143; in experiment [10], -0.369; with Albumin (Bos taurus), -0.642; in experiment [12] it was -0.131; in experiment [13], -0.0051. The composite z-score in experiment [14] was 0.0006; in experiment [15] it was -0.429; in [16], 0.352; in the experiment on Sam68 (KHDRBS1), 1.04; in [17], 1.44; in [18], -0.581. The compound also had a z-score in [2] of -0.935. The composite Z-score in [11] was 1.19 (inactive).
On to `O=C1[C@H]2[C@H]3[C@H](O)[C@H](O)CC(=NOCc4ccccc4)[C@H]3CC[C@H]2C(=O)N1C1CCCCC1`, for which the composite z-score is 0.656 in experiment [1]; 0.531 in [3]; 0.55 in experiment [4]; 0.158 in experiment [5]; -0.0572 in experiment [6]; 0.0754 in experiment [7]. In addition, the composite z-score in experiment [8] is 0.165; in [9] it was -0.106; in experiment [10], 1.01; with Albumin (Bos taurus), 0.487; in experiment [12] it was -0.0744; in experiment [13] it was -0.14. For the same compound, the composite z-score in experiment [14] was 0.505; in [15], 0.596; in [16], -0.438; in the experiment with Sam68 (KHDRBS1), 0.734; in experiment [17], 0.318; in [18], 0.921. Moreover, the z-score in [2] worked out at 0.409. For the same compound, in experiment [11], the composite Z-score is 0.447 (inactive).
For `CCOC(=O)CCN1C(=O)[C@H]2[C@H]3[C@H](O)[C@H](O)CC(=NNC(=O)OCc4ccccc4)[C@H]3CC[C@H]2C1=O`, the composite z-score in [1] was -0.994; in [3], 0.863; in experiment [4], -1.01; in experiment [5] it was -1.23; in experiment [6], -0.0045; in experiment [7], -0.138. The composite z-score was -0.0091 in experiment [8]; 0.264 in experiment [9]; -0.245 in experiment [10]; -0.914 with Albumin (Bos taurus); 0.232 in [12]; -0.0309 in experiment [13]. Also, the composite z-score in [14] is -0.67; in [15] it was -1.26; in [16], -0.0688; in the experiment on Sam68 (KHDRBS1) it was -1.01; in experiment [17] it was 1.4; in experiment [18], -0.636. Besides, the z-score in experiment [2] came to 0.283. The composite Z-score in [11] was 0.734 (inactive).
Consider `COCOc1ccc(Br)cc1C(=O)C=Cc1ccc2c(c1)OCO2`, for which the composite z-score in experiment [1] was -0.478; in experiment [3] it was 0.489; in experiment [4], -0.978; in experiment [5], -1.25; in [6], -0.0721; in [7], -0.2. Also, the composite z-score is 0.0689 in experiment [8]; 0.0258 in experiment [9]; 0.075 in [10]; -0.0265 in the experiment with Albumin (Bos taurus); -0.132 in [12]; -0.169 in experiment [13]. Besides, the composite z-score was -0.321 in experiment [14]; -0.576 in experiment [15]; -0.684 in experiment [16]; -0.562 with Sam68 (KHDRBS1); 0.525 in [17]; -0.723 in [18]. Besides, the z-score in experiment [2] was -3.81. Besides, the composite Z-score in [11] was 1.33 (inactive).
`CCN1C(=O)[C@H]2[C@H]3[C@H](O)[C@H](O)CC(=NOC(C)CN4CCCc5nc(C)c(C)cc54)[C@@H]3CC[C@H]2C1=O` (stereo not given in full): the composite z-score in experiment [1] is 0.562; in experiment [3], 0.803; in experiment [4] it was -0.528; in experiment [5] it was -1.03; in experiment [6], -0.0478; in experiment [7], 0.275. For the same compound, the composite z-score in [8] is 0.182; in [9], 0.304; in experiment [10] it was -0.0882; with Albumin (Bos taurus), -0.558; in experiment [12], 0.148; in experiment [13], 0.0137. Further, the composite z-score in [14] is 0.014; in [15] it was -0.0995; in experiment [16], 0.284; in the experiment with Sam68 (KHDRBS1), 1.05; in [17], 0.893; in [18], -0.471. The z-score in experiment [2] was -1.21. The composite Z-score in [11] is 0.635 (inactive).
On to `CCc1cc2c(nc1CC)CCN(CCC(C)=NO[C@@H]1O[C@H](COC(C)=O)[C@@H](OC(C)=O)[C@H](OC(C)=O)[C@H]1OC(C)=O)C2`, for which the composite z-score in [1] is 1.31; in experiment [3], 1.3; in [4] it was -0.199; in experiment [5], -0.502; in [6], 0.0251; in [7] it was -0.291. In addition, the composite z-score in experiment [8] is -0.152; in [9] it was 2.85; in [10], 1.01; with Albumin (Bos taurus), 0.314; in experiment [12] it was 0.105; in experiment [13] it was -0.0527. The composite z-score in [14] was 0.0275; in experiment [15] it was 1.34; in experiment [16] it was 0.388; with Sam68 (KHDRBS1), 1.32; in experiment [17], 0.922; in [18], 0.571. The z-score in experiment [2] is -0.998. The composite Z-score in experiment [11] was -0.0798 (inactive).
As for `C=CC[C@@H]1C=C[C@H](ON=C(C)CCN2CCCc3nc(C)c(C)cc32)[C@@H](CO)O1`, the composite z-score in experiment [1] is 0.298; in experiment [3], 1.14; in experiment [4] it was -0.0351; in experiment [5] it was -1.43; in [6], 0.264; in experiment [7], 0.586. Besides, the composite z-score in experiment [8] was 0.525; in experiment [9], 1.83; in experiment [10], 0.366; with Albumin (Bos taurus) it was -0.858; in experiment [12] it was 0.712; in experiment [13] it was 0.276. Besides, the composite z-score is -0.1 in experiment [14]; 0.735 in experiment [15]; 0.629 in [16]; 1.32 in the experiment on Sam68 (KHDRBS1); 1.3 in [17]; -0.12 in experiment [18]. For the same compound, the z-score in [2] was -0.839. The composite Z-score in experiment [11] is 2.94 (inactive).
As to `CC(=O)OC[C@H]1O[C@H](CC=NOC[C@@H](O)COCc2ccco2)C=C[C@@H]1OC(C)=O`, the composite z-score in experiment [1] is -0.646; in experiment [3] it was 0.898; in experiment [4] it was -1.18; in experiment [5], -2.22; in [6], -0.102; in [7], -0.356. Also, the composite z-score was -0.498 in experiment [8]; 1.58 in experiment [9]; -0.663 in experiment [10]; 0.037 in the experiment with Albumin (Bos taurus); 0.282 in experiment [12]; -0.0022 in experiment [13]. Also, the composite z-score is -0.287 in [14]; -0.37 in [15]; -0.14 in experiment [16]; 0.586 in the experiment with Sam68 (KHDRBS1); 1.46 in [17]; -0.389 in experiment [18]. The compound also displayed a z-score in experiment [2] of 0.586. For the same compound, in experiment [11], the composite Z-score is 0.328 (inactive).
